According to PubChem BioAssay AID624111 (Johns Hopkins Ion Channel Center, 2012):
Hit rate of the full screen: of about 4,000 compounds, about 60 (2%) were called active.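 Rule for the calls: active = duplicate-averaged calcium fluorescence ratio at least three times the standard deviation of buffer wells, a nonspecific response in parental cells; inactive = the rest.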 Only a selection was taken, and actives are over-represented in it overall.

Assay: nonspecific calcium signal in parental HEK293, confirmation, counter-screen for MrgX1 antagonist project, parental HEK293 cells, Fluo-4 calcium flux (AID 624111)
Details: parental HEK293, Fluo-4 calcium fluorescence, FDSS; at 10 µM

Structure (SMILES)	fluorescence ratio F(max-min)/F0
CCSc1nsc(NC(=O)Nc2cccc(C(C)=O)c2)n1	inactive
O=C(CN1CCN(c2ccc(Cl)cc2)CC1)N1CCCC1	inactive
Cc1ccc2c(c1)c1ncnc(N3CCc4ccccc4C3)c1n2C	inactive
O=C(Oc1ccc(C(=S)N2CCOCC2)cc1)c1ccc(F)cc1	inactive
CCCCC(=O)NNC(=S)NC(=O)C(c1ccccc1)c1ccccc1	inactive
Cc1ccc(OC(=O)c2cc3ccccc3o2)cc1	inactive
CCS(=O)(=O)c1ccc2c(c1)N(S(=O)(=O)c1ccccc1)CC(C(=O)O)O2 (stereo not given)	inactive
O=C(c1ccc(O)cc1)c1ccc(C(=O)O)c(C(=O)O)c1	inactive
COc1ccc(C2SCCN2S(=O)(=O)c2ccccc2)cc1OC (stereo not given)	inactive
C=CCSc1nc(Cc2ccc(Cl)cc2)nc2ccccc12	inactive
O=C(COC(=O)C1CCN(S(=O)(=O)c2ccc3c(c2)OCCO3)CC1)Nc1ccccc1OC(F)F	inactive
CCC(C)Sc1nc(C)nc2c1c(=O)n(C)c(=O)n2C (stereo not given)	inactive
CCOC(=O)c1c(NC(=O)CNC2CCCc3ccccc32)sc(C(N)=O)c1C (stereo not given)	inactive
O=C(Nc1ccccc1N1CCCCC1)c1ccc2nccnc2c1	inactive
CCCc1[nH]nc2c1C(c1ccc(Br)s1)C(C#N)=C(N)O2 (stereo not given)	inactive
CCCc1cc(=S)n2c([nH]c3ccccc32)c1C#N	inactive
COc1ccc(Cc2nc(-c3ccccn3)no2)cc1OC	inactive
O=C1C(=O)N(CC2COc3ccccc3O2)c2ccccc21 (stereo not given)	inactive
COc1ccccc1N(CC(=O)N1CCCCC1)S(=O)(=O)c1ccccc1	inactive
Cc1ccc(-c2nn(C(C)(C)C)c3ncnc(N)c23)cc1	inactive
